Screens (PubChem BioAssay)
FAS-TE inh: blocks the thioesterase domain of human fatty acid synthase. P49327. recombinant FAS-TE, OMFH fluorogenic substrate, fluorescence endpoint. inhibition, % at 15 µM. 360,000 tested, 0.67% active. AID 602261;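 active = compounds whose normalised, plate-corrected inhibition of enzyme fluorescence in the single-dose primary screen is 50% or more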;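 also: 0% = DMSO with enzyme and 100% = substrate without enzyme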
MPTP block: permeability transition pore inhibition | isolated mouse mitochondria, Ca2+ swelling absorbance, 30 min | inhibition, % at 10 µM | 360,000 tested, 1.4% active | AID 602449;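 active = inhibition of 50% or more, scaled per plate between neutral and stimulator controls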;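 also: 0% = DMSO wells given calcium and 100% = 1 mM EGTA wells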
MIN6 prolif-1: inducers of beta-cell replication in MIN6 cells; 330,000 tested, 0.29% active; MIN6 cells proliferation, ATPlite luminescence, 48 h; cells starved in 0.2% serum; 100% = growth in 10% serum; proliferation, % at 10 µM;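 active = compounds whose signal lies at least 3.5 SD above the mean of all wells on their plate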;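 also: 0% = DMSO-treated cells in low-serum medium and 100% = 10% serum control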
GRIN3A LBD mod: NR3A (human) ligand-binding domain modulation; NR3A LBD differential scanning fluorimetry, Tm shift; 0% = protein alone, 100% = glycine-bound protein; Tm shift relative to glycine control, % at 25 µM; 340,000 tested, 2.5% active;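 active = melting temperature shift of at least 10% of the positive control shift, at one fixed dose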
p-CIP stab down: lowers stability of the mouse p/CIP coactivator protein; F442A p/CIP-EGFP cells, EGFP fluorescence, 16 h; decrease of EGFP signal, % at 10 µM; 290,000 tested, 0.01% active;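 active = EGFP signal decrease of at least 30% at 10 µM or well 3 SD below plate mean, unless failing retest; inactive = the rest, including hits failing retest or dose response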
MIN6 prolif-2: confirmation of inducers of beta-cell replication in MIN6 cells; AID 463095; MIN6 beta-cell proliferation, ATPlite luminescence, 48 h; cells kept in 0.2% serum; scaled between 0.2% and 10% serum; proliferation increase, % at 50 µM; 920 tested, under 10 active; shares compounds with MIN6 prolif-1;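 active = proliferation increase above 40% at any of the four tested concentrations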
An asterisk follows results filed as active; x = no result shown. Shown are actives, neighbours in structure and some others; about 4.1% of the full set was active somewhere.

SMILES	FAS-TE inh	MPTP block	MIN6 prolif-1	GRIN3A LBD mod	p-CIP stab down	others
Cc1ccc(-n2c(C)c([N+](=O)[O-])c3ccc(O)cc32)cc1	x	x	7.7*	x	-12	MIN6 prolif-2=-6
Nc1nc(=O)n(C2CCC(CO)O2)cc1F (stereo not given)	-7	-1	x	x	x
CN(CC(=O)Nc1c(Cl)cccc1Cl)C(=O)c1ccccc1-c1nc2ccccc2s1	6	-2	13*	-1	x	MIN6 prolif-2=-6
O=C(O)C1C(c2ccccc2)C(C(=O)OCCCO)C1c1ccccc1 (stereo not given)	-5	0	2	0	8
CCOCCCn1c(=NC(=O)c2cccs2)c(C#N)cc2c(=O)n3ccccc3nc21	28	1	14*	1	0	MIN6 prolif-2=3
Cc1cc2nc(C3CCCCC3)c(Cc3cccc(Cl)c3)n2c(C)c1Br	27	0	x	x	x
Cc1ccccc1NC(=O)CSc1nnc(C)c2ccccc12	-4	-1	5.8*	-1	4	MIN6 prolif-2=4
Cc1ccc(-n2cc(S(=O)(=O)c3ccc(C)cc3)[nH]c2=O)cc1	-3	1	-1	-3	-4
O=C(O)c1ccccc1C(=O)Nc1cc(-c2ccccc2)[nH]n1	-3	0	-3	0	1
CC(OC(=O)Cc1coc2cc3c(cc12)CCC3)C(=O)NC(N)=O (stereo not given)	-6	0	-3	0	17
Cc1cccc(NC(=S)NNc2ncc(C(F)(F)F)cc2Cl)c1	1	24	0	-1	-3
O=C(NCCNc1ccc([N+](=O)[O-])cc1)c1ccccc1Cl	-4	0	x	x	x
CC(C)c1nc2oc3c(NCc4ccccn4)ncnc3c2c2c1COC(C)(C)C2	-1	1	7.4*	-1	x	MIN6 prolif-2=0
O=C1NC(CCc2ccccc2)C(=O)N1CCOc1ccccc1 (stereo not given)	0	0	3	-1	-1
COC(=O)c1ccc(S(=O)(=O)NCc2cccc(OC)c2)n1C	-6	-2	5.5*	-2	-15	MIN6 prolif-2=0
Fc1ccc(NC(=S)Nc2ccccc2Cl)cc1	-10	10	-3	-3	0
CC(=O)c1cccc(NC(=O)Nc2cccnc2)c1	-8	2	7.9*	-2	-1	MIN6 prolif-2=5
O=C(NC1CCCC1)C(c1ccccc1)n1c(CSCCOc2ccccc2)nc2ccccc21 (stereo not given)	x	3	x	x	x
OCCN1CCN(c2ncnc3c2ncn3[C@H]2CN(Cc3ccc(Cl)cc3)C[C@@H](CO)O2)CC1	-1	-1	x	x	x
O=C(Nc1c(F)cc(F)cc1Br)c1cc(-c2ccccc2)on1	4	1	-2	0	11
Cc1cccn2c(=O)c3cc(C(=O)NCCc4ccccc4)sc3nc12	4	-1	7.4*	-2	17	MIN6 prolif-2=0
CCc1nnc(NC(=O)COc2ccccc2[N+](=O)[O-])s1	-4	0	4.6*	1	-6	MIN6 prolif-2=-1
COc1ccc(Nc2nc(-c3ccccc3)nc3ccccc23)cc1S(=O)(=O)N1CCOCC1	48	5	-5	11*	-6
C=CCn1cc([N+](=O)[O-])nc1C	-2	0	7.8*	-1	-8	MIN6 prolif-2=-3
O=C(CCN1C(=O)COc2ccccc21)NCCN1CCN(c2ccccc2F)CC1	-6	-1	6.7*	1	-2	MIN6 prolif-2=-2
SMILES	FAS-TE inh	MPTP block	MIN6 prolif-1	GRIN3A LBD mod	p-CIP stab down	others
CCN1C(=O)/C(=C/c2ccc(C)o2)N(C)C1=S	6	7	0.0*	-1	-9	MIN6 prolif-2=-1
O=C(Nc1cccnc1)C1Cc2c(-c3cccc(F)c3)ccnc2O1 (stereo not given)	-4	1	x	x	x
CCc1nc2ccc(C(=O)Nc3ccc(C(=O)N(C)C)cc3)cn2c1N(C)CCCc1ccccc1	4	-2	x	x	x
COc1ccccc1N1CCN(C(=O)c2cc3c(=O)n4ccccc4nc3s2)CC1	8	-1	13*	3	x	MIN6 prolif-2=3
CCOc1cccc(C(=O)NC(=S)Nc2ccc(N3CCN(CC)CC3)cc2)c1	2	0	-6	-2	9
CCCCC(=O)N(C)c1c(C)nc2ccc(C(=O)N3CCN(C(=O)c4ccco4)CC3)cn12	0	-2	x	x	x
CCN(CC)c1ccc(NS(=O)(=O)c2ccc(-c3ccc(=O)[nH]n3)o2)c(C)c1	-6	2	-5	4	4
Cc1ccccc1N=Nc1c(C)[nH]n(C(N)=S)c1=O	-1	1	-1	-5	-6
COc1ccc(-c2ccc(NC(=O)c3ccco3)cc2)nn1	-5	0	-7	x	x
CC1(C(=O)Nc2cccc(NS(C)(=O)=O)c2)CCN1Cc1ccccc1OC(F)F (stereo not given)	4	2	x	x	x
CC(C)c1nnc(NC(=O)CSc2nnc(-c3ccco3)o2)s1	-5	-1	-3	-1	2
FC(F)(F)c1nc2nncn2c2c1CCCCC2	-3	-2	7.4*	-1	-8	MIN6 prolif-2=-3
COC(=O)[C@@]12C[C@@H](CC(=O)N3CCSCC3)C(=O)N(Cc3ccccc3)C1=CCC(C)(C)C2	x	0	x	x	x
CC(=O)Nc1nc(Cn2nnc(-c3ccc4c(c3)OCO4)n2)nc(N(C)C)n1	4	-1	8.8*	-1	-3	MIN6 prolif-2=2
O=C(CN1CCCC1)Nc1ccc(S(=O)(=O)N2CCCCC2)cc1	-5	-1	0	0	1
O=C(Cc1ccccc1)Nc1cc(Cl)ccc1Sc1ccccc1	26	3	-5	1	11
OCc1ccc(-c2nn(Cc3ccccc3)c3ccccc23)o1	1	-1	0	-1	x
CCn1c(C)nc2cc(C(=O)N/N=C/c3ccc(OC)cc3)ccc21	-6	1	7.8*	-4	-6	MIN6 prolif-2=3
COc1ccc(S(=O)(=O)N2CCC3(CC2)OCCN3S(=O)(=O)c2cccs2)cc1	24	0	13*	1	x	MIN6 prolif-2=-2
COc1ccc2[nH]c3c(c2c1)CC(C)NC3=O (stereo not given)	-4	0	7.3*	3	5	MIN6 prolif-2=4
Cc1ccc(N=C2NC(=O)/C(=C\c3ccco3)S2)cc1	-3	3	0	-7	-1
O=c1c2ccccc2nc(SCc2cn3ccsc3n2)n1-c1ccccc1	8	-2	6.1*	-6	6	MIN6 prolif-2=-6
COc1ccc(Cl)cc1N/C(N)=N/c1nc(CSc2ccc(C)cc2)cc(=O)[nH]1	20	0	-4	0	4
COc1ccc(F)cc1S(=O)(=O)NCc1ccccc1	-9	0	0.0*	0	-4	MIN6 prolif-2=0
